Rab9 promoter act – activators of Rab9 promoter; Huh7 Rab9 promoter-luciferase reporter, luminescence, 24 h; Potency, µM (series often up to 9.22 µM), actives largely listed as activators; actives 2.8% (n = 320,000); AID 485297; note: nearly all actives have a fitted effect of over 60% in size
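Steps: seed 1500 Huh7 Rab9-luc cells per well, rest 2 h at 37 °C; add compound in DMSO; incubate 24 h; add luciferase reagent, 10 min ambient; read luminescence.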
FLuc counter – counter-screen for miR-21 project: firefly luciferase inhibitors or activators. Potency, µM (titrated, usually from 57.5 µM), actives largely listed as inhibitors. P08659. purified FLuc, Km substrates, luminescence inhibition. actives 6.9% (n = 360,000); note: nearly all actives have a fitted effect of over 55% in size
Target sequence (P08659 whole entry, looked up): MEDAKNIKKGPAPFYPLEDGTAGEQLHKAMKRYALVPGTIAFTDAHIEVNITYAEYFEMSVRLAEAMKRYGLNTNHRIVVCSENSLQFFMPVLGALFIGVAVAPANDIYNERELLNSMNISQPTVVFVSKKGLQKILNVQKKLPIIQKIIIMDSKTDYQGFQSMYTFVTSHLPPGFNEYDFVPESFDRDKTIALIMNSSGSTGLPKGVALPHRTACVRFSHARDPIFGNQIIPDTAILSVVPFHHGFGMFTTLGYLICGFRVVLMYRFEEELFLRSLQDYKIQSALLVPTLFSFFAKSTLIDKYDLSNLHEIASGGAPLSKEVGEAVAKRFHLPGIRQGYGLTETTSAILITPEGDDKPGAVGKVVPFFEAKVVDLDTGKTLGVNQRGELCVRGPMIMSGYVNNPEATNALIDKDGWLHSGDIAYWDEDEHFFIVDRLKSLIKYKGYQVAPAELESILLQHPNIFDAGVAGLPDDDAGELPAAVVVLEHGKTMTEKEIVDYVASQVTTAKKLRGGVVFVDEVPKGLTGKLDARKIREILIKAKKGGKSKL
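Purified P. pyralis luciferase (10nM final) with 10uM D-luciferin and 10uM ATP (Km levels) in 50mM Tris acetate pH 7.5, 10mM Mg acetate, 0.01% Tween-20, 0.05% BSA; qHTS 6-point titration, ~60 µM downward; luminescence read.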
ELG1 genotoxic – inducers of genotoxicity in HEK293T ELG1-luciferase cells | HEK293T ELG1-luciferase reporter, luminescence, 16 h | AID 504466 | Potency, µM (doses to about 46 µM), most hits filed as activators | actives 1.3% (n = 330,000); note: nearly all actives have a fitted effect of over 60% in size
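After overnight (16 hr) compound treatment at 37 °C, ELG1-luciferase HEK293T cells were lysed with ONE-Glo; luminescence quantified 30 min later at room temperature.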
NPC1 promoter act – activates the NPC1 promoter | Huh7 NPC1 promoter luciferase reporter, 24 h | Potency, µM (doses to about 9.22 µM), hits mostly activators | actives 2.4% (n = 320,000) | AID 485313; note: nearly all actives have a fitted effect of over 60% in size
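Luminescence read-out of NPC1 promoter-driven luciferase in stably transfected Huh7 cells; compounds delivered in DMSO and left 24 h at 37C, 5% CO2, qHTS titration format.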
SMN2 splice enh – increases expression of the SMN2 splice variant; HEK293 SMN2-luciferase splicing reporter, luminescence, 30-36 h; Potency, µM (top dose mostly 46.1 µM), actives largely listed as activators; actives 2.8% (n = 210,000); AID 1458; note: nearly all actives have a fitted effect of over 55% in size
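HEK293 cells carry an SMN2 […]–luciferase reporter in which exon 7 inclusion puts luciferase in frame. Cells were plated 10-12 h before compound addition, then incubated 30-36 h at 37C. ONE-Glo luminescence was read; sodium butyrate at 4.5 mM final served as control.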
Of the large screens only hits and unclear results are named; the others gave an inactive call. An excerpt weighted towards active compounds, which were near 7.4% of everything screened. Calls come from the whole dose curve; as a rule, active = well fitted curve in the direction sought with a large enough effect; inconclusive = small, poorly fitted or top-dose-only effect, or another doubt; inactive = no such curve, though single readings can be large; an effect the other way counts as inactive or inconclusive.

O=C(N/N=C1\C/C(=N\NC(=O)c2ccncc2)c2ccccc21)c1ccncc1	FLuc counter 4.78µM (no result: SMN2 splice enh)
CC(=O)/C(N=Nc1ccc2c(c1)OCO2)=C(\C)O	Rab9 promoter act 3.5µM, FLuc counter 21µM, ELG1 genotoxic inconclusive, NPC1 promoter act 2.8µM, SMN2 splice enh 14µM
C=CCn1cccc(C(=O)Nc2ccc(C)c(C)c2)c1=O	Rab9 promoter act 2.24µM, FLuc counter 10.7µM, ELG1 genotoxic inconclusive, NPC1 promoter act 1.58µM (no result: SMN2 splice enh)
COc1cc(NC(=O)c2ccc(N)nc2)cc(C(=O)Nc2cccc(C(F)(F)F)c2)c1	FLuc counter 7.57µM (no result: SMN2 splice enh)
Cc1cc(C)n(-c2ccc(C(=O)Nc3ccc4c(c3)OCO4)cc2)n1	Rab9 promoter act inconclusive, FLuc counter 13µM, ELG1 genotoxic inconclusive, NPC1 promoter act inconclusive, SMN2 splice enh inconclusive
Cc1ccc(-n2c(C)nnc2SCC(=O)N(C)c2c(N)n(Cc3ccccc3)c(=O)[nH]c2=O)cc1	none (no result: SMN2 splice enh)
CCn1cc(C2=NC(c3ccccc3)CO2)c2ccccc21 (stereo not given)	FLuc counter inconclusive
CC1CC1C(=O)OCC(=O)Nc1cc(S(=O)(=O)N2CCCCC2)ccc1Cl (stereo not given)	none (no result: Rab9 promoter act, FLuc counter, NPC1 promoter act, SMN2 splice enh)
Cc1ccc(OCc2cc(C(=O)N3CCC(Oc4cccnc4)CC3)no2)cc1C	none (no result: SMN2 splice enh)
CCOc1ccc(C(=O)/C=C/Nc2ccc(S(=O)(=O)Nc3onc(C)c3C)cc2)cc1	FLuc counter 15µM, ELG1 genotoxic inconclusive, SMN2 splice enh inconclusive
COCCCNC(=S)N/N=C/c1ccccc1O	Rab9 promoter act inconclusive, FLuc counter 12µM, NPC1 promoter act inconclusive (no result: SMN2 splice enh)
CCOc1ccc(NC(=O)CSc2nnc(CC)c(CC)n2)cc1	none (no result: Rab9 promoter act, ELG1 genotoxic, NPC1 promoter act, SMN2 splice enh)
O=C(NC(=S)Nc1ccccc1Br)c1ccc2c(c1)OCO2	FLuc counter 9.5µM, ELG1 genotoxic inconclusive, NPC1 promoter act inconclusive (no result: SMN2 splice enh)
Nc1ccc2oc(C3CCCCC3)nc2c1	Rab9 promoter act inconclusive, FLuc counter 24µM, ELG1 genotoxic inconclusive, NPC1 promoter act inconclusive, SMN2 splice enh 11µM
O=C(N/N=C/C=C\c1ccccc1)c1cnccn1	FLuc counter inconclusive
COc1ccc(OC(=O)c2nc(SCc3ccccc3C)ncc2Cl)cc1	none (no result: Rab9 promoter act, ELG1 genotoxic, NPC1 promoter act)
Cc1onc(-c2ccccc2Cl)c1C(=O)Oc1cccc2cccnc12	none
COc1ccc2c(c1)CCc1c-2nc2ccccc2c1N1CCOCC1	FLuc counter 5.4µM (no result: SMN2 splice enh)
COc1ccc(CNc2ccc3c(c2)ncn3C)cc1OC	none (no result: SMN2 splice enh)
CCC(=O)Nc1cc(-c2cc3ccccc3oc2=O)ccc1OC	Rab9 promoter act 0.79µM, ELG1 genotoxic inconclusive, NPC1 promoter act inconclusive, SMN2 splice enh 1.1µM
COc1ccccc1/C=N/NC(=O)c1cc2c(ccc3ccccc32)o1	FLuc counter 19µM (no result: SMN2 splice enh)
CCCCN(C)CCCNC(=O)c1cccc(N2CCCC2=O)c1	none
O=C1CC(Cc2ccc(Cl)cc2)C(=O)N1c1ccccn1 (stereo not given)	SMN2 splice enh 32µM
O=C(CNc1ccccc1)c1ccc([N+](=O)[O-])cc1	none
COc1ccc2nc(NC(=O)CN3C(=O)NC4(CCCC4)C3=O)sc2c1	FLuc counter 12µM (no result: SMN2 splice enh)
CCOc1cc(C(=O)N2CC(=O)Nc3ccc(F)cc3C2c2ccccc2)cc(OCC)c1OCC (stereo not given)	none (no result: Rab9 promoter act, ELG1 genotoxic, NPC1 promoter act)
CC1(c2ccccc2)NC(=O)N(CC(=O)NCc2cccc(Cl)c2)C1=O (stereo not given)	none (no result: SMN2 splice enh)
COc1ccc2c(c1)CCc1c(C(=O)Nc3ccc(OC)c(OC)c3)noc1-2	FLuc counter 2.39µM
O=C(NCC1CCCO1)c1ccc(COc2ccc(Cl)cc2)cc1 (stereo not given)	none
COC(=O)c1ccccc1NC(=O)Nc1cc(C)ccn1	none
COc1ccccc1/C=C/C(=O)NNC(=O)c1cccs1	FLuc counter inconclusive, ELG1 genotoxic inconclusive
COc1ccc(CCC(=O)N2CCN(c3ccc([N+](=O)[O-])cc3)CC2)cc1OC	none (no result: SMN2 splice enh)
C[C@H]1Cc2c(COc3ccccc3)nc3c(c2CO1)CN(C(=O)C1CCCCC1)CC3	none (no result: Rab9 promoter act, FLuc counter, ELG1 genotoxic, NPC1 promoter act)
Cc1nnc2c3ccccc3c(-c3cccs3)nn12	ELG1 genotoxic 13µM, SMN2 splice enh 11µM
CCOC(=O)c1sc(Nc2ccccc2)nc1C	Rab9 promoter act 4µM, FLuc counter 15µM, ELG1 genotoxic 16µM, NPC1 promoter act 4µM

Compound activity deposited in PubChem by National Center for Advancing Translational Sciences (NCATS).
